Screens: PubChem BioAssay, several laboratories
This is a sample that favours compounds with a hit; in the whole collection about 4.8% have one here.
Wee1 stabilizer – Wee1 degradation inhibitors, primary screen, cell-based, HeLa, Wee1K328M-luciferase, luminescence. Wee1-like protein kinase (Homo sapiens), P30291. HeLa Luc-Wee1K328M stability; 100% = proteasome inhibitor MG132 effect. reporter increase, % at 5 µM. 1.2% of 220,000 active. AID 1321, 2008;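 active = activation above the mean of all tested compounds plus 3 SD, set per screening run, cut at about 8.8% in these data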;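 also: cells exposed to compound for 20 h before luminescence read; 0% = DMSO alone and 100% = MG132 at 30 µM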
Target sequence (P30291 whole entry K328M): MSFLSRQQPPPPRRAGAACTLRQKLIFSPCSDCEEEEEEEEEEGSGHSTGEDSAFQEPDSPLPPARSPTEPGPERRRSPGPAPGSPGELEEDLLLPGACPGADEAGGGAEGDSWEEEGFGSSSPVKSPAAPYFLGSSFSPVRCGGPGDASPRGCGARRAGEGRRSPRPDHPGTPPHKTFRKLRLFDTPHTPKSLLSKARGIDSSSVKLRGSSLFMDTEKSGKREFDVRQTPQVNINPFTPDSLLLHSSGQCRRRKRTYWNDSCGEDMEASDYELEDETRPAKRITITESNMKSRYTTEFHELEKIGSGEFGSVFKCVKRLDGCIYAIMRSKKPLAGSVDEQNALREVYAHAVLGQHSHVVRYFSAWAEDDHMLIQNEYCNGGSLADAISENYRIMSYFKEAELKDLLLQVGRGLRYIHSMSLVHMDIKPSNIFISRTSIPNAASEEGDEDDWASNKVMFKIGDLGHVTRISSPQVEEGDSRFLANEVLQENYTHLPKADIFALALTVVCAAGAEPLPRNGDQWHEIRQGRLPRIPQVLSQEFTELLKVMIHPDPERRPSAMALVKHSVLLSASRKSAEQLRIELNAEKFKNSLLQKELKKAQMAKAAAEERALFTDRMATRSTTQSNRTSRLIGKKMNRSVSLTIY
STAT1 activator – STAT1 signaling activators, primary screen, cell-based, HTS, luciferase reporter; NIH 3T3 STAT1-luciferase reporter, IFN-gamma, luminescence; 100% = IFN-gamma alone, no compound; activation (% of control), % at 5.5 µM; 2.6% of 200,000 active; AID 932, 2007;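 active = activation above the screen-wide mean activation plus 3 SD, cut at about 130% in these data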;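 also: raw ratio to IFN-gamma control signal so 100% means no change and 0% no light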
APP 5'UTR act – activators of APP 5'UTR luciferase reporter, primary screen, SH-SY5Y cells | SH-SY5Y APP 5'UTR luciferase reporter, luminescence; zero percent = DMSO vehicle wells | activation, % at 2 µM | 1% of 190,000 active | AID 1276, 2008;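 active = activation above a set limit, based on mean plus 3 SD of controls, cut at about 140% in these data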
APP transl inh – inhibitors of APP translation via 5'UTR reporter, primary screen, APP 5'UTR luciferase, SH-SY5Y cells; SH-SY5Y APP 5'UTR-luciferase reporter, luminescence; inhibition, % at 2 µM; 0.82% of 190,000 active; AID 1285, 2008;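 active = inhibition above a set limit, derived from the sample mean plus 3 SD, cut at about 45% in these data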
Hsp70 activator – Hsp70 transcriptional activators, primary screen, cell-based, HeLa, Hsp70 promoter luciferase, luminescence, 10 µM | activation, % at 10 µM | HeLa Hsp70 promoter luciferase reporter; scaled: vehicle 0, proteasome-inhibitor control 100% | 0.04% of 200,000 active | AID 1203, 2008;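 active = activation above the mean across all tested compounds plus 3 SD, cutoff set per campaign, cut at about 5.5% in these data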;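 also: 100% = MG132 at 30 µM as the positive control and 0% = DMSO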
NF-kB neuron act – activators of NF-kB expression in neurons, primary screen, cell-based, HTS | human neuronal cells, NF-kB reporter expression; hits give high values | 1.6% of 190,000 active | fold change at 12.5 µM; in the data active = fold change above about 3.3
An asterisk follows results filed as active; · = no result given.

SMILES	Wee1 stabilizer	STAT1 activator	APP 5'UTR act	APP transl inh	Hsp70 activator	NF-kB neuron act
O=C(Cn1c(COc2ccccc2)nc2ccccc21)Nc1cccc(Cl)c1	-2	89	2	-2	0	1.2
C=CCNC(=S)NNC(=O)COc1ccc(Br)cc1	-1	113	-1	1	0	1.2
Cc1ccc(/C=N/Nc2ncc(Cl)cc2Cl)s1	4	125	6	-6	0	1.9
Cc1ccc(NC(=O)C2(c3ccccc3)CC2(Cl)Cl)cc1C (configuration not stated)	-1	108	20	-20	0	1.9
C(#Cc1ccccc1)Cn1nnc2ccccc21	4	134*	42	-42	0	1.8
O=C(O)c1ccccc1NC(=S)NC(=O)c1cccc2ccccc12	5	103	12	-12	0	1
CC(=O)Nc1cc2nn(-c3ccccc3)nc2cc1Cl	3	131*	53	-53	0	5.3*
Nc1nc(N)nc(COc2ccccc2)n1	9.4*	116	38	-38	0	1.8
O=C(Nc1cc2nn(-c3ccccc3)nc2cc1Cl)c1ccco1	0	133*	25	-24	0	1.7
O=C(Nc1nc2ccc(C(=O)N3CCCCC3)cc2s1)C1CCCCC1	3	104	-26	26	0	1.2
COc1ccc(NC(=O)/C(Cl)=C(/Cl)S(=O)(=O)Cc2ccc(C)cc2)cn1	2	133*	-86	86*	3	0.17
COCCCNc1nc2c(-c3cccc(C)c3)nnn2c2ccccc12	49*	101	7	-7	0	1.2
COc1ccccc1NC(=O)CSc1nnc(-c2ccc(C)cc2)o1	4	110	181*	-181	0	·
O=C(c1ccccc1)c1cc(Cl)ccc1N1C(=O)C=CC1=O	-3	74	-80	80*	0	0.93
C(=C\c1nc2ccccc2[nH]1)/c1ccccc1	-2	61	192*	-192	0	3.1
COc1cccc(C(=O)NNC(=O)Cc2csc(N)n2)c1	-1	102	15	-15	0	1.1
CCC(=O)Nc1ccc(NC(=O)/C=C/c2ccc(Cl)cc2)cc1	0	101	3	-3	0	1.3
N=C(N)SCc1cn2ccccc2n1	8.8*	92	4	-4	0	1.4
Cc1occc1C(=O)NN=C1C2CC3CC(C2)CC1C3	3	150*	154*	-154	0	2.5
CCN(CC)S(=O)(=O)c1ccc(C)c(NC(=O)/C=C/c2cccs2)c1	1	95	17	-17	0	0.74
COc1cc(C2Nc3ccccc3C(=O)N2c2ccc3c(c2)OCCO3)ccc1OCC(C)C (configuration not stated)	-1	132*	107	-107	0	1.1
C/C(=N\NC(=O)c1cc(-c2cccs2)nc2ccccc12)c1ccccn1	-1	92	-71	71*	0	1.2
COc1cccc(C2=CC(c3ccc(OC)c(OC)c3OC)n3nnnc3N2)c1 (configuration not stated)	2	126	27	-27	0	0.88
Brc1ccc2c(c1)C(C1=NCCN1)c1ccccc1CS2 (configuration not stated)	-1	100	-94	94*	0	1.2
COc1cc(/C=C(/C(=O)c2cccs2)c2nc3ccccc3[nH]2)cc(OC)c1O	-1	92	20	-20	1	10*
SMILES	Wee1 stabilizer	STAT1 activator	APP 5'UTR act	APP transl inh	Hsp70 activator	NF-kB neuron act
COCCCNC(=O)COc1ccc(Br)cc1Cl	-1	139*	17	-16	0	2.2
CC(=O)c1cccc(Nc2nc(-c3cccc([N+](=O)[O-])c3)cs2)c1	1	131*	1	-2	0	1.5
Cc1ccccc1-n1c(-c2ccc(=O)[nH]n2)n[nH]c1=S	7	105	2	-2	0	1.2
C=CCn1c(-c2ccccc2)cc(SC)c(C#N)c1=O	-3	107	16	-16	0	1.1
Cc1nn(-c2ccccc2)c(N2CCCC2)c1/C=N/NC(=S)Nc1ccccc1F	1	129*	94	-94	0	0.4
COc1ccc(/C=N/NC(=O)CCSc2nc3ccccc3s2)cc1	4	102	-26	26	0	0.64
C/C(=N/OCc1ccc(Br)cc1)c1ccccn1	-1	138*	197*	-197	0	4*
O=[N+]([O-])c1cc2cccnc2c2ncccc12	-2	·	·	·	·	·
Cc1coc2c1C(=O)C(=O)c1c-2ccc2c1CCCC2(C)C	4	117	-8	8	0	1.3
CCC(Oc1ccccc1)C(=O)Nc1nc2c(s1)C(=O)CC(C)(C)C2 (configuration not stated)	0	101	2	-2	0	0.98
Cc1ccccc1OCC(O)Cn1nnc2ccccc21 (configuration not stated)	1	142*	40	-40	0	2.6
CN1CCN(NC(=O)c2ccc(Cl)c(S(=O)(=O)Nc3ccc(Cl)cc3)c2)CC1	4	·	·	·	·	·
CN(C)CCC#CC(O)(c1ccccc1)c1ccccc1	-2	95	-2	2	0	1.1
COC(=O)C1CCN(Cc2cn(Cc3ccccc3)nc2-c2cc3ccccc3o2)CC1	0	98	-12	12	0	1
COc1cc(C(=O)Nc2ccncc2)c([N+](=O)[O-])cc1OC	4	·	·	·	·	·
Cc1cc(/C=N/NC(=O)c2cccs2)c(C)n1-c1ccccc1	3	81	163*	-163	0	1.3
CNC(=O)c1ccccc1S(=O)c1ccccc1C#N (configuration not stated)	0	94	-4	4	0	1.2
CCOC(=O)c1c(C)oc2c1c(C(c1cccnc1)N1CCOCC1)c(O)c1ccccc12 (configuration not stated)	0	100	103	-103	1	3.6*
C=CCOC(=O)C1=C(C)NC2(O)c3ccccc3C(=O)C12O (configuration not stated)	-2	89	2	-2	1	0.92
O=C(NC1CCCCC1)c1noc2c1CCCCC2	-2	149*	131	-131	0	1.4
CC(C)NC(=S)N/N=C/c1c[nH]c2ccccc12	15*	128	35	-35	0	1.7
COc1ccc(-c2nc(-c3cccnc3)no2)cc1	0	·	·	·	·	·
CN(CC(=O)NCc1ccc(Cl)cc1)S(=O)(=O)c1cccc2nsnc12	7	98	-2	2	0	0.95
CNc1cc(C)nc(-n2nc(C)cc2C)n1	1	106	-27	27	0	1.2
Cc1nc2ccc(NC(=O)c3ccc(Cl)nc3)cc2s1	0	·	·	·	·	·
